Sampled rows, rich in hits. Any-hit rate of the full collection: about 3.5%.
GPR151 ag: activators of human GPR151, primary screen, cell-based, PathHunter beta-arrestin, luminescence; G-protein coupled receptor 151 (Homo sapiens), Q8TDV0; PathHunter beta-arrestin GPR151 cells; activation, % at 11.2 µM; 1% of 650,000 active; AID 1508602, 2020; in the data active means activation above about 4.9%
Target sequence (Q8TDV0 whole entry, looked up): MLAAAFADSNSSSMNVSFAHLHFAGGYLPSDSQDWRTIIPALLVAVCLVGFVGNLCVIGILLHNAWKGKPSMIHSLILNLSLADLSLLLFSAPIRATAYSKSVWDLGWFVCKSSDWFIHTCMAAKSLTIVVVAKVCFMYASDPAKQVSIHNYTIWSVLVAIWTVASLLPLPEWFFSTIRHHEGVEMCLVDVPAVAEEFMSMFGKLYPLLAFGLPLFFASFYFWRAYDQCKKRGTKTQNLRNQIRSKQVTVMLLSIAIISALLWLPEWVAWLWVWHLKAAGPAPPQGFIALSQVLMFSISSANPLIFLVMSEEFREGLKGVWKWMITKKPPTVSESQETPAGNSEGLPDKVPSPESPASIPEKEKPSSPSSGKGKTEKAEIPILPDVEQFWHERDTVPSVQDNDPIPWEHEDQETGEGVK
MITF primary: MITF inhibitors, primary screen, biochemical, AlphaScreen, human; Microphthalmia-associated transcription factor (Homo sapiens), O75030; AlphaScreen MITF homodimerization, bead proximity signal; inhibition, % at 2.6 µM; 0.91% of 650,000 active; AID 1259374, 2018; in the data active means inhibition above about 50%
TEAD-YAP inh: TEAD-YAP interaction inhibition, primary screen, TEAD-YAP interaction inhibitor project, luminescence, HEK-TIYL cells. TEAD-Gal4/YAP UAS-luciferase luminescence. inhibition, % at 9.12 µM. 1.4% of 640,000 active; in the data active means inhibition above about 32%
FBW7 activator: FBW7 E3 ligase activators, primary screen, biochemical, AlphaScreen, human. F-box/WD repeat-containing protein 7 (Homo sapiens), Q969H0. AlphaScreen FBW7–phospho-cyclin E peptide binding, activator screen. normalized activity (activation), % at 26.1 µM. 0.13% of 650,000 active. AID 1259310, 2017; in the data active means normalized activity above about 1.9%;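 further: purified mutant Fbw7 with reduced substrate affinity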
MITF inh conf: MITF inhibitors, retest of hits, confirmation, biochemical, AlphaScreen, triplicate. shares compounds with MITF primary. 16% of 4,700 active. AlphaScreen MITF homodimerization, biotin/His-MITF beads. inhibition, % at 2.6 µM;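 active means inhibition above a cutoff derived from the DMSO control wells, cut at about 28% in these data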;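 further: inhibitors lower the bead chemiluminescence by keeping MITF from dimerizing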
AS interf DR: AlphaScreen optical interference compounds, dose response, counter-screen, biochemical, HTS; AlphaScreen optical interference counterscreen, cell-free; 6% of 480 active; IC50, µM; shares compounds with MITF primary; call rule not given here
AS interf ctr: AlphaScreen optical interference compounds, counter-screen for MITF inhibitor project, biochemical, triplicate | shares compounds with MITF primary | LysRS AlphaScreen counterscreen, signal interference | inhibition, % at 2.6 µM | 7.6% of 4,700 active;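 active means inhibition above a cutoff derived from the DMSO control wells, cut at about 30% in these data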
Hits are given with their value; i = inactive; nt = not tested or not shown.

SMILES	GPR151 ag	MITF primary	TEAD-YAP inh	FBW7 activator	MITF inh conf	AS interf ctr	others
Cc1ccccc1OCC(O)CN1CCN(CC(O)COc2ccccc2C)C(C)C1 (configuration not stated)	i	55.0	i	i	i	i
N#CC1=C(N)Oc2c(cc(Cl)c3ccccc23)C1c1cccnc1 (configuration not stated)	i	i	i	i	nt	nt
CC1CC(C)CN(CC(=O)Nc2c3c(nc4ccccc24)CCC3)C1 (configuration not stated)	i	74	i	i	i	i
O=C(CSc1nc2ccsc2c(=O)n1CCc1ccccc1)c1ccc(Br)cc1	i	i	i	i	nt	nt
CCN(CC)CCCNCc1c(F)cccc1Cl	i	57	i	i	i	i
Cc1ccc(C(=O)Nc2ccccc2C#N)c(Cl)c1	i	63	i	i	i	i
Cc1cc(C(C)(C)C)ccc1OCCCn1ccnc1	i	i	i	i	nt	nt
O=C1NC(=Nc2ccccc2)S/C1=C/c1ccc(OC(=O)c2ccc(F)cc2)cc1	i	i	i	i	nt	nt
COc1cc(CN2CCN(C/C=C/c3ccccc3)CC2)ccc1O	i	52	i	i	i	i
NC(=O)c1ccc(N2CCCC2c2nc3ccccc3s2)c([N+](=O)[O-])c1 (configuration not stated)	i	i	i	i	nt	nt
CCCCC1=CC2=C(c3ccco3)C(=O)C(C)(OC(=O)c3ccc(OC)cc3)C(=O)C2=CO1 (configuration not stated)	i	i	nt	i	nt	nt
O=C1CC(c2ccc(Cl)cc2)CC2=C1C(c1ccc3c(c1)OCO3)Nc1ccccc1N2 (configuration not stated)	i	i	i	i	nt	nt
COc1cc(/C=C2\SC(=Nc3ccccc3)N(C3CCCCC3)C2=O)ccc1OCc1ccccc1Cl	i	i	i	i	nt	nt
O=C(Nc1ccccc1Cl)N1CCN(c2nc3ccc(F)cc3s2)CC1	i	i	i	i	nt	nt
O=C(/C=C/c1ccco1)Nc1cccc2ccccc12	i	i	i	i	nt	nt
CCC(C)(C)NC(=O)CCNS(=O)(=O)c1cc(Br)cnc1N	i	i	i	i	nt	nt
Cc1cccc(CC(=O)Nc2cnn(-c3cccc(C(=O)N4CCCO4)c3)c2)c1	i	i	i	i	nt	nt
O=C(CNCc1cccnc1)Nc1ccccc1N1CCOCC1	i	102	i	i	i	i
O=C1CN(Cc2ccccc2OCC(O)CN2CCc3ccccc3C2)CCN1 (configuration not stated)	i	i	i	i	nt	nt
O=C1c2ccccc2-c2onc3c(N4CCOCC4)cc(NCCO)c1c23	i	i	i	i	nt	nt
NC1=NC(=O)/C(=C/c2ccc(-c3ccccc3)o2)S1	i	i	i	i	nt	nt
CC1CCC(N2CCN(Cc3ccc([N+](=O)[O-])cc3)CC2)CC1 (configuration not stated)	i	65.3	i	i	i	i
Cc1ccc(N(CC(=O)NC(C(C)C)C(C)C)S(C)(=O)=O)cc1C	i	68	i	i	i	i
CCN(CC)CCN(C)Cc1ccc(NC(C)=O)cc1	i	63.6	i	i	i	i
CCC(C)NCCOc1ccc(OC)cc1 (configuration not stated)	i	i	i	i	nt	nt
SMILES	GPR151 ag	MITF primary	TEAD-YAP inh	FBW7 activator	MITF inh conf	AS interf ctr	others
Clc1cccc(CN2CCN(C3CCCCC3)CC2)c1	i	74	i	i	i	i
CC1(C)CC(=O)C2=C(C1)Nc1ccccc1N(C(=O)Cc1ccc(Cl)cc1)C2c1ccccc1F (configuration not stated)	i	i	i	i	nt	nt
COc1ccc(CN2CCN(CC3CC4C=CC3C4)CC2)c(OC)c1 (configuration not stated)	i	72.0	i	i	i	i
Cc1cccc(Cl)c1OCCOCCNCCO	i	72.5	i	i	i	i
S=c1[nH]nc(-c2cccnc2)n1/N=C/C=C/c1ccco1	i	71	i	i	77	i	AS interf DR=i
COCCCNC(=O)/C(C#N)=C/c1ccc(-c2ccc(Cl)c(C(=O)O)c2)o1	i	58.3	i	i	46.0	i	AS interf DR=i
O=C(COC(=O)C1CCCC1)Nc1ncc(C(F)(F)F)cc1Cl	i	i	i	i	nt	nt
O=C1c2ccccc2CN1c1ccccc1	i	i	i	i	nt	nt
COc1ccc(CCN(CCC(=O)O)CCC(=O)O)cc1OC	i	58	i	i	i	i
CN(C)C=Nc1cc2c(cc1[N+](=O)[O-])OCCO2	i	51	i	i	i	i
Clc1ccc(CN2CCN(Cc3cccnc3)CC2)cc1	i	84	i	i	i	i
Cc1ccc(Cn2ccn(-c3cccc(Cl)c3)c(=O)c2=O)cc1	i	i	i	i	nt	nt
C=CCN1C(=O)/C(=C/c2cc(Br)ccc2OS(C)(=O)=O)SC1=S	i	i	i	i	nt	nt
COc1cccc2cc(-c3nc4ccccc4[nH]3)c(=Nc3ccccc3Cl)oc12	i	i	i	i	nt	nt
O=C(NC1CCCCC1)N1CCN2C(=O)[C@@H]3CSCN3C(=O)[C@H]2C1	i	76.2	i	i	60.3	i	AS interf DR=i
CC(C)(C)c1cc(Cl)ccc1OCCCN1CCNCC1	i	76.1	i	i	i	i
CS(=O)(=O)N1CCN(Cc2ccncc2)CC1	i	79	i	i	i	i
COc1ccc(CN2CCN(S(=O)(=O)c3ccc(F)cc3)CC2)cc1OC	i	52.9	i	i	i	i
CCNc1nc(NC(C)C)nc(OCCNC(=O)Nc2ccccc2)n1	i	i	i	i	nt	nt
O=C(NCCc1ccccc1)C1CCN(Cc2cccnc2)CC1	i	50.7	i	i	i	i
Cc1ccc2c(c1)-c1c(cnn1CC(=O)Nc1cc(-c3cccc(F)c3)no1)CO2	i	i	i	i	nt	nt
CCc1c(C)nc(NC2CCN(C(=O)C3(c4ccc(OC)cc4)CC3)CC2)[nH]c1=O	i	i	i	i	nt	nt
NS(=O)(=O)c1ccc(CCn2c(SCc3cccc(Cl)c3)nc3ccccc3c2=O)cc1	i	i	i	i	nt	nt
CCOc1ccccc1OCCN1CC(C)CC(C)C1 (configuration not stated)	i	78	i	i	i	i
Cc1ccc(C(=O)N2CCN3C(=O)[C@H](C)N(C)C(=O)[C@H]3C2)cc1	i	i	i	i	nt	nt
SMILES	GPR151 ag	MITF primary	TEAD-YAP inh	FBW7 activator	MITF inh conf	AS interf ctr	others
COc1cc(CN2CCC(N3CCCC3)CC2)cc(OC)c1OC	i	58	i	i	i	i
COc1oc(-c2ccc(F)cc2)nc1C(F)(F)F	i	54.5	i	i	i	i
c1ccc(-c2ccc(OCCCn3cncn3)cc2)cc1	i	60.9	i	i	i	i
Cn1c(SCC(=O)NCc2cccs2)nnc1-c1cccs1	i	i	i	i	nt	nt
CC1(C)C2CCC1(C)C(NCC(O)COCc1ccccc1F)C2 (configuration not stated)	i	65	i	i	i	i
CCCCN(C(=O)Cn1nc(C(=O)N2CCN(C)CC2)cc1C)c1ccccc1	i	i	i	i	nt	nt
CCc1ccc(N(C)S(=O)(=O)c2ccc3[nH]cc(C(=O)O)c(=O)c3c2)cc1	i	i	i	i	nt	nt
O=C(/C=C/c1ccco1)NC(=S)Nc1cccc(C(=O)O)c1	i	69.4	i	i	62.1	i	AS interf DR=i

Screening results deposited in PubChem BioAssay by The Scripps Research Institute Molecular Screening Center.
